# Laboratory results from the supplement of paper PMC11417369.
# ± gives the standard deviation of the averaged measurements. Over roughly 25,000 sequences, “ln(normalized median fluorescence intensity)” has its median near 10; the highest 2% begin near 12. The sample holds the highest values, similar sequences and a random draw of the others, so the mix is not that of the screen.
# Tested on: PfAP2-G AP2 domain (GST-tagged)
# Experiment: gcPBM binding intensity (ln(normalized median fluorescence intensity)); higher = stronger DNA binding
# Procedure, shortened: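 Binding intensity is the highest Masliner-normalised natural-log median intensity over replicate spots in either probe orientation. To obtain it, GST-tagged P. falciparum DNA-binding domains made in E. coli were incubated for 1 h on an Agilent 4 × 180k array of primer-extended double-stranded 36-bp intergenic genomic probes plus negative controls. Detection used Alexa488 anti-GST antibody with scanning at 488 nm.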
row,Sequence,gcPBM binding intensity (ln)
1,TTTATTATTATATTATTTTAATTTTTCTTTAGTACA [GTGCAC_negctrl_site392],10.29 ± 0.099
2,ATATATATATAGTGTTGTACATTTAAAAATAATATA [XGTACX_site2627],11.2 ± 0.78
3,AAAATATATATATATATATATATATGTATACTCCTA [XGTACX_negctrl_site312],10 ± 0.29
4,GAAAAAAATGAAATTAGTACTTATCTTAAATTTTTA [XGTACX_site1018],10.8 ± 0.47
5,AGCTCATGCAGGTGTACACAAAAAGAAAAAAAATAA [CACACA_site4828],11.7 ± 0.86
6,TTAAAATTAAAATACGTACACACCTTATCTTTTTGG [CACACA_site7982],11.6 ± 0.81
7,AAATTTAAATAATGTGCGCATCTTAATATATATAAG [GTGCAC_site9890],10.2 ± 0.13
8,ATATGTATTAAGTGTACACATATAATGGGTTTTCTT [CACACA_site5328],11.6 ± 0.73
9,ATTCTACGCACGCGCACACACAACAAAAAAAAAAAA [CACACA_site3538],10.8 ± 0.68
10,AGATAAAATATATACACACACATAAATACGTACAAA [CACACA_site1086],11.8 ± 1
11,AATATAAATAAAAACACACACACACCCATATATATA [CACACA_site2267],10.1 ± 0.32
12,CATATAAAAATGTGCACACACACACCCATATATATT [CACACA_site1526],10.4 ± 0.41
13,AAAAAAAATAATAATACACACAATATGATATGTACA [CACACA_site850],10.4 ± 0.17
14,TAAAGTAAAGACATACTTATTTTCCATCCACTTCTT [CACACA_negctrl_site1288],10 ± 0.18
15,AAATTATATATGATGTGTACATAAATATATACACAT [XGTACX_site8761],11.4 ± 0.83
16,ATTTTATTTTTGTGCACACTGATAAATTGAAAAGAG [CACACA_site2948],10.8 ± 0.57
17,AATAATACACAATTTTGTACGTATTTAAAATATATT [XGTACX_site45],11.3 ± 0.87
18,TTTATTTATTTTTGTTGTACACTTGTATATATTATT [XGTACX_site6486],11.4 ± 0.8
19,TATTTTGTTTTAAAAGTACACACTTTTAATTAGATT [CACACA_site1180],11.5 ± 1

row,Sequence,gcPBM binding intensity (ln)
1,TATTTGATAAAAAAAAGTACTAGAATTTCGCTTTTG [XGTACX_site7754],11.1 ± 0.7
2,AATTTTATTTAAAGTGCATGTAAAATTAAAACTTTT [TGCATGCA_site989],10 ± 0.057
3,TACAAAATAACTAGCACACATATGTATAAACATATA [CACACA_site5948],10.1 ± 0.17
4,TGTTATTATTTGTACACACACATATAGATCCTTGTT [CACACA_site7667],11.3 ± 0.83
5,AAAAAAAATATATAAACACACATATTTATATACTCA [CACACA_site4984],9.665 ± 0.092
6,TCTTATTTTTTTATATATACAAAGTTTTATATATAT [GTGCAC_negctrl_site314],9.915 ± 0.049
7,CAAAAAATATATTTTTGTACTTATGTTTTTATTTTG [XGTACX_site5230],11.1 ± 0.76
8,ATTAAATATATTTTGCGTACACAAAAAAATACGTTC [XGTACX_site3862],11.6 ± 0.97
9,AAAAGAAAAAAAAGTACACACATGTATATTAAGCGT [CACACA_site5402],11.5 ± 0.83
10,ATATGTACAAATTATACACACATGTACAATTATATA [CACACA_site1253],11.3 ± 0.79
11,TAAAGAAAAAAATGTTGTACTTTATGAAACATATTT [XGTACX_site412],11.2 ± 0.79
12,TTAATTAAATATTATACACACAAAAAAATAATTTTA [CACACA_site96],10 ± 0.16
13,TTTCACACTATTTCATGTACACATAAAATTATATAT [XGTACX_site8692],11.4 ± 0.94
14,ATAAATATACCAATCGGTACACATTTATACAAACAA [XGTACX_site7484],11 ± 0.64
15,TTTCTTTTTAAATAGGTGCATATTTTTATAAATATA,10.1 ± 0.38
16,TAATTATTTTTATATTGTACAATATGTAAATATATA [XGTACX_site592],10.8 ± 0.58
17,AGAAAAATTATTTTGCGTACATATTTACAATAAAAA [XGTACX_site2144],11.5 ± 0.75
18,ACTGTAAAAGGATTTACACACATATTTACATTTACA [CACACA_site519],10.01 ± 0.021
19,ATAATAAATTCTACGCGTACAAAACCATGAACATTA [XGTACX_site7505],11.7 ± 1.1

row,Sequence,gcPBM binding intensity (ln)
1,AGTATACTCGGACACACACACACATATATATATATA [CACACA_site5031],11.1 ± 0.51
2,TTAAAAGATATTACATGTACATATTCAATATATGTA [XGTACX_site5895],11.1 ± 0.69
3,CCCCATTTATCTTAAGCATGCCATGGTTTTAGATAT [TGCATGCA_site24],10.6 ± 0.42
4,AATAATATTTAATACGCACACAATAATAATATAAAA [CACACA_site1763],10.4 ± 0.32
5,ATAAAAAAAATAAAAAGTACAAAAAAAAAAAATGGA [XGTACX_site136],11.3 ± 0.71
6,TTACATGTACAAAAGTTGCACTTCATACACTTTTAT,11.1 ± 0.61
7,AAGGAACTATAATATACACACATAAGTGTACTTATA [CACACA_site7816],11.5 ± 1
8,AAAAAAAAAAAAAGTACACACTTTTGCGTACATGTA [CACACA_site7449],12 ± 0.98
9,TTTTTTTTTTTTAGAGTACACACTTTTTTACATTTA [CACACA_site3836],11.4 ± 0.83
10,AAAAATTTATTTAAAAGTACATAAAATAAAGGTGGA [XGTACX_site7591],11.4 ± 0.69
11,TGATCTTTACACATATTATATATATATAAAAAAAAA [XGTACX_negctrl_site360],9.99 ± 0.26
12,TTCTTACATGAGTGTACACACTTTTTTTCAGAAAAT [CACACA_site4215],11.7 ± 1
13,AGAAATTTACAAATACGTACACACATATATATATAT [XGTACX_site3141],11.9 ± 1.4
14,ATTCCAAAAAAATCAAGTACTAATTTATTATATTAC [XGTACX_site3920],10.9 ± 0.49
15,TTGTGTCATATATTTTGTAATCAAAATAATTTTATT [TGCATGCA_negctrl_site307],10.1 ± 0.37
16,TTGGTGGATAAATTTACACACAATAATTTTCGTTCA [CACACA_site467],10 ± 0.14
17,AACAGACATAGACACACACACATATATTTATTTATA [CACACA_site7571],10.11 ± 0.085
18,GCTATATATTACAATCGTACAATATATATATATATA [XGTACX_site6730],10.8 ± 0.68
19,AACACGCACAGACACACACACAAAAATGATTAAAAA [CACACA_site7195],10.6 ± 0.67
